Drawing on PubChem BioAssay, this text covers activation and outcome for 17 compounds.

Structures are written as SMILES. The source made the active and inactive calls.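 How the source made its calls: active means calcium signal rise above buffer-control mean plus 5 SD in both duplicates, and also a hit in the primary screen; inactive means the rest.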

The test has as its target Short transient receptor potential channel 4 (Mus musculus) (UniProt Q9QUQ5). Briefly: calcium flux activators in TRPC4/5HT1a cells, counter-screen for TRPC4 activator project, cell-based, second counter screen, HEK293 TRPC4/5HT1a, Fluo-4 (AID 434977).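 On activation: plate controls were assay buffer for no effect and maximal serotonin response for full effect.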 The following applies: Fluo-4 calcium flux, at 10 µM; hits give high values. (In general: Calcium assays in cells follow changes in intracellular calcium, usually with a dye or a luminescent sensor.)
Regarding `Cc1cc(-c2ccc(C)c(S(=O)(=O)NCCCN(Cc3ccccc3)C(C)C)c2)on1`, the activation is 56.3% (active). On the same count and under the same terms, next, `CCc1nc(NCCc2ccccn2)c2nnn(Cc3ccccc3F)c2n1`: 36.2% (active); `Cc1sc2ncnc(NCC(C)(C)N3CCOCC3)c2c1C`: 62.7% (active).

`Cc1ccc(N2CCN(c3ccc(NCc4nc5ccccc5n4C)cc3)CC2)cc1`: the outcome was inactive. Same read-out and setting: next, `COc1ccc(C(CNC(=O)CN2C(=O)NC3(CCCC3)C2=O)N(C)C)cc1` (configuration not stated): “inactive”. On the same count and under the same terms, for `Cc1cccc(NC(=S)NCC(c2cccnc2)N(C)C)c1C` (configuration not stated) the value was “inactive”.

For `Cc1ccccc1OCC(=O)NNC(=S)NC(=O)c1ccco1`, the activation is 42.5% (active). Still for that read-out and setting: next, `Cc1ccc(Sc2cc(C(=O)NCCN(C)C)c3ccccc3n2)cc1`: 24.6% (active); `O=C(O)c1ccc(-c2ccc(/C=c3/sc4nc5ccccc5n4c3=O)o2)cc1Cl`: 46.3% (active).

`Cc1ccccc1C(=O)NNC(=S)NC(=O)c1ccccc1`: the activation was 121% (active). For the compound `CN(C)C(CNC(=O)c1ccc2ccccc2n1)c1ccccc1` (configuration not stated), the outcome was inactive.

Take `Cc1cc(NC(=O)CN2CCc3ccccc3C2)nc2c1c(=O)oc1ccccc12`: the result was inactive. Turning to `Cn1c(CN2CCN(c3cccc(Cl)c3)CC2)nc2ccccc21`, the result was inactive. Still for that read-out and setting: next, `CN(C)C(CNC(=O)c1cnc(Cl)c(Cl)c1)c1ccccc1` (configuration not stated): “inactive”. On the same count and under the same terms, for `Cc1ccc(Cl)cc1NC(=O)CNCC(c1ccccc1)N(C)C` (configuration not stated) the value was “inactive”. Same read-out and setting: next, `CN(C)CCCN(C(=O)c1ccc(S(=O)(=O)N2CCOCC2)cc1)c1nc2ccc(F)cc2s1`: “inactive”. Take `CN(C)CCN(C(=O)c1cccc2ccccc12)c1nc2cc3c(cc2s1)OCO3`: the outcome was inactive.
